Experimental data reported in PubChem BioAssay (NCATS).
Values joined by “and” are separate entries in the source; they are usually repeats but may differ in a detail not shown here. Equal values may be shown once. Results filed as inconclusive are left out. Active and inactive are the calls of the source. Unless noted, calls follow the shape of the dose curve; as a rule, active = well fitted inhibition curve with a large enough effect; inconclusive = small, poorly fitted or top-dose-only effect; inactive = flat fitted curve, though single readings scatter.

Columns and labels:
[1] = AP1 Signaling Pathway (AID 357; active = well fitted curve in either direction with a large enough effect, not every such curve was filed as active;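 also: ME-180 reporter cells stimulated with EGF at its EC50 level; % is scaled to controls: 0 for no effect and ±100 for the full control effect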)
Procedure, shortened: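 Titration-series screen for positive or negative modulators of EC50 EGF-induced signaling in ME-180 cells carrying an AP-1-driven beta-lactamase reporter. After 5 hours at 37 degrees Celsius, CCF4 460nm/530nm emission ratio gave %Activity; AC50 values derived.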

[2] = NFAT Signaling Pathway (AID 444; active = well fitted curve in either direction with a large enough effect, not every such curve was filed as active;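 also: carbachol stimulus at about its EC50 of 1 µM final; % is scaled to controls: 0 for no effect and ±100 for the full control effect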); settings: Jurkat NFAT-bla M1, carbachol, beta-lactamase ratio, 5 h; at 17.2 µM (top of the series) unless noted
Procedure, shortened: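 Read-out: CCF4 FRET ratio (460 nm/530 nm) after 1 h RT dye loading, used for %activity and AC50 from titration series. Cells: Jurkat NFAT-β-lactamase/M1 line, treated with compound plus 1 uM carbachol for 5 h, 37 °C.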

[3] = Stat Signaling Pathway (AID 446; active = well fitted curve in either direction with a large enough effect, not every such curve was filed as active;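 also: ME-180 cervical cancer cells given 40 pM IL-6 alongside compound; SIE-controlled beta-lactamase reporter measured as 460/530 nm FRET emission ratio; % is scaled to controls: 0 for no effect and ±100 for the full control effect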)
Procedure, shortened: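 Screening format detects activators and inhibitors alike: ME-180 SIE-bla cells stimulated at 40 pM IL-6 for 5 hrs with compound, then dual-emission beta-lactamase read at 405 nm excitation.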

[4] = target: Glucocorticoid receptor (Homo sapiens) (UniProt P04150); experiment: GR-GFP Redistribution (AID 450;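 active = compounds whose dose series gives a full or clear partial fitted curve of increased nuclear translocation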; also: potency is read from the fitted curve at half-maximal effect); settings: U2OS GR-GFP nuclear translocation, laser cytometry, 2 h
Glucocorticoid receptor (Homo sapiens), sequence (P04150 whole entry, looked up, the tested form may be a part): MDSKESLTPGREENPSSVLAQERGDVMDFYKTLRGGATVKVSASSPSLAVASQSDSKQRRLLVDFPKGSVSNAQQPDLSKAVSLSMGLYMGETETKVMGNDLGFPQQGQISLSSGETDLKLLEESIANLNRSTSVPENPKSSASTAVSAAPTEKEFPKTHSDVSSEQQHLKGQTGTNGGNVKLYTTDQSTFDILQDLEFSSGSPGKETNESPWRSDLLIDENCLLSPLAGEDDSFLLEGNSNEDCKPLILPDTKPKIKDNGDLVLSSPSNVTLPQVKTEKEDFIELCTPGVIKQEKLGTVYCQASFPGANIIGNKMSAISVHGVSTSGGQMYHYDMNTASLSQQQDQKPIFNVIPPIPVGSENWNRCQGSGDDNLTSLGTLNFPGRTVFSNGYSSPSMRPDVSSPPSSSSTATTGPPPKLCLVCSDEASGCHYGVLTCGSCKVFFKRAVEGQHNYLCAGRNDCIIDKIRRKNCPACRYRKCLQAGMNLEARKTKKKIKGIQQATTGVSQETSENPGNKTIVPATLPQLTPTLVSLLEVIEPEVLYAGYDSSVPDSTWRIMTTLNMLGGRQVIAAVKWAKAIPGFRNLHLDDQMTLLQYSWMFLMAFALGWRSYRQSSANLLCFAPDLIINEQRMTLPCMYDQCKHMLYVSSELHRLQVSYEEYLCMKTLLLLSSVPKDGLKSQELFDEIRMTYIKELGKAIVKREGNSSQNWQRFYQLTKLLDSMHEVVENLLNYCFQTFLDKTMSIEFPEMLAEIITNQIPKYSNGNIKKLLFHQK

[5] = target: Glucocorticoid receptor (Homo sapiens) (UniProt P04150); experiment: GR-EFC Redistribution (AID 451; calls by dose curve; also: potency is read from the fitted curve at half-maximal effect); settings: CHO-K1 GR-EFC translocation, beta-gal luminescence, 2 h
Procedure, shortened: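 Translocation of GR-ED fusion to nuclear EA restores b-gal, read by luminescence after 1 h room-temperature detection. Engineered CHO-K1 biosensor cells, 1,000/well, exposed 2 h at 37 C to titrations up to 46 uM final.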

[6] = target: Mitogen-activated protein kinase 10 (Mus musculus) (UniProt Q61831); experiment: JNK3 AlphaScreen Assay (AID 530; active = well fitted curve in either direction with a large enough effect, not every such curve was filed as active;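 also: kinase came from lysate of stimulated human HepG2 cells; signal reports phosphorylation of biotinylated GST-cJun 1-79 at Ser73 with 10 µM ATP; % is scaled to controls: 0 for no effect and ±100 for the full control effect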)
Procedure, shortened: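 Compound titrations were preincubated 15 minutes at room temperature with substrate, antibody and pre-activated JNK3-containing HepG2 lysate. Reactions were started with 10 uM ATP and stopped with EDTA-containing bead buffer for AlphaScreen detection.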

[7] = target: 3',5'-cyclic-AMP phosphodiesterase 4B (Homo sapiens) (UniProt Q07343); experiment: qHTS Assay for Inhibitors of PDE-IV (AID 607; active = well fitted activation curve with a large enough effect in the main read-out, with a control signal flat, not every such curve was filed as active; also: % of control where 0% means no effect)
3',5'-cyclic-AMP phosphodiesterase 4B (Homo sapiens), sequence (Q07343 whole entry, looked up): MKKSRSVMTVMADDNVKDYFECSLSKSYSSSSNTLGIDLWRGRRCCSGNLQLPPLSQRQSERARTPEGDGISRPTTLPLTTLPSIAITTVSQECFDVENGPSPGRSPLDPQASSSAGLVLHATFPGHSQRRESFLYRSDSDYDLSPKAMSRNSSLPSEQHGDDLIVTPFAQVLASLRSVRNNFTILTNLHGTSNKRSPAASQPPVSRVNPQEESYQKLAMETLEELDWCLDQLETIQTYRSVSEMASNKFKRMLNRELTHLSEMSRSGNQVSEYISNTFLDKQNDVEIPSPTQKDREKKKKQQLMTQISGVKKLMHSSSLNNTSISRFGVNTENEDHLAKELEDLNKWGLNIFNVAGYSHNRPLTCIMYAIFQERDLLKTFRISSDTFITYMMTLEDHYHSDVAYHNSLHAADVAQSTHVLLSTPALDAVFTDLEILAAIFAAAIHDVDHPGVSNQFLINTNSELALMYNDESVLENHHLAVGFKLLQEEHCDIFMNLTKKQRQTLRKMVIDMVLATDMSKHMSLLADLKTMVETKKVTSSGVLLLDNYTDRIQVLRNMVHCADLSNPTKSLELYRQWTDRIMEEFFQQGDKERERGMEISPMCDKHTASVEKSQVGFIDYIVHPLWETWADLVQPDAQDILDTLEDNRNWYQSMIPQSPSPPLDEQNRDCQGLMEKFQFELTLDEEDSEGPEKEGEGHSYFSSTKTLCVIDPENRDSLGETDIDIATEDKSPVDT
Procedure, shortened: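 The readout is membrane depolarisation from a cAMP-sensing CNG channel, detected with a potential dye at ex 535/em 590. Cells were HEK293-derived (endogenous PDE-IV) at 1000 cells/well, titrated up to 22.9 uM final.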

[8] = qHTS Assay for Lipid Storage Modulators (AID 1519; calls by dose curve); settings: Drosophila S3 cells, BODIPY lipid droplet/cell ratio, laser cytometry, cells loaded with oleic acid
Procedure, shortened: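 Cells seeded at 5,000 per well were treated with compounds over a concentration series and loaded with oleic acid (400 uM, as added). Lipid droplet fluorescence (488 nm excitation, 500-530 nm channel) was read by laser-scanning cytometry and normalized to 20 uM Triacsin C.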

[9] = target: Ubiquitin carboxyl-terminal hydrolase 1 (Homo sapiens) (UniProt O94782); experiment: Inhibitors of USP1/UAF1: Pilot qHTS (AID 504865);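 also: rhodamine fluorescence freed from ubiquitin-rhodamine substrate followed over time; top concentration of the series differs between compounds; % is scaled to controls: 0 for no effect and ±100 for the full control effect; nearly all actives have a fitted effect of over 35% in size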
Ubiquitin carboxyl-terminal hydrolase 1 (Homo sapiens), sequence (O94782 whole entry, looked up): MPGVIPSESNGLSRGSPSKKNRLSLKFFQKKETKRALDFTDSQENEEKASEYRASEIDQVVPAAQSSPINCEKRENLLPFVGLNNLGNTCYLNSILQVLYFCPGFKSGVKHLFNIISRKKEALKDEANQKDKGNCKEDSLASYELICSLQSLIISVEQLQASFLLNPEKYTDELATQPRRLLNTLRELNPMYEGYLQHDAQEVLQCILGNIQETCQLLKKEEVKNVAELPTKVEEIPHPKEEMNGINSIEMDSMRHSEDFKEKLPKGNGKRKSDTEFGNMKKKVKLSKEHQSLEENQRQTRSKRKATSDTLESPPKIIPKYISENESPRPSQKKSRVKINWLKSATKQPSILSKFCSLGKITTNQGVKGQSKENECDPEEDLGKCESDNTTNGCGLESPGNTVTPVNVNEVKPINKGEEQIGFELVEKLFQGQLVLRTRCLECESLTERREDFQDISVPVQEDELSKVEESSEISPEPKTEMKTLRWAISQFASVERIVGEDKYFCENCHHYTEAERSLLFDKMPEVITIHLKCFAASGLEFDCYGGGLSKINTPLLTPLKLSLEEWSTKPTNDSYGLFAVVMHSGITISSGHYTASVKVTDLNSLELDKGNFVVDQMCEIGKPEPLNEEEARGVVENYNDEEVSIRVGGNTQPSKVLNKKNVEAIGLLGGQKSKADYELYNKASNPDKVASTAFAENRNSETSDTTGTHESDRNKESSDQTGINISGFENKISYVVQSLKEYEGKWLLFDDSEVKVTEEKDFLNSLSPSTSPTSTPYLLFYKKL
Procedure, shortened: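 In 50mM HEPES pH 7.8 containing 0.5mM EDTA, 1mM TCEP, 0.1 mg/ml BSA and 0.01% Tween-20, 1nM USP1/UAF1 is exposed to compound for 15 min, then Ub-Rho (150nM final) is added and fluorescence is read over time.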

[10] = target: Luciferin 4-monooxygenase (Photinus pyralis) (UniProt P08659); experiment: Biochemical firefly luciferase enzyme assay for NPC (AID 624030);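 also: purified P. pyralis luciferase at 10 nM with luciferin and ATP substrate; 0% = DMSO and -100% = full luciferase inhibition by PTC124 control; nearly all actives have a fitted effect of over 70% in size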
Luciferin 4-monooxygenase (Photinus pyralis), sequence (P08659 whole entry, looked up): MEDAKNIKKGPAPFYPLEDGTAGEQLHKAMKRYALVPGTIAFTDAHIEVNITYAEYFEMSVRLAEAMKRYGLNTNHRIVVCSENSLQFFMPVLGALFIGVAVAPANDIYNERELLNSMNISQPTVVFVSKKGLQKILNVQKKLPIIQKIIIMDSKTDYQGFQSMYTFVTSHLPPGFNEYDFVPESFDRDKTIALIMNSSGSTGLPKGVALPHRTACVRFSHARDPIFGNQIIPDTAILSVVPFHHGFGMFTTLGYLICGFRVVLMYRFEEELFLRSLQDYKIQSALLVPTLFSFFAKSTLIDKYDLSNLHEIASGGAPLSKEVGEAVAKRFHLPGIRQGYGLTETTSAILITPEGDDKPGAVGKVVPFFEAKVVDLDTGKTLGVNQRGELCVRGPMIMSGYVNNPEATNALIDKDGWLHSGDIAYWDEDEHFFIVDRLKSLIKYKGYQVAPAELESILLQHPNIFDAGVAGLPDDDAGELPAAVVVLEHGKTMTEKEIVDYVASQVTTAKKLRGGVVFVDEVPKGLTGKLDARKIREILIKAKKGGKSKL
Procedure, shortened: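 Direct inhibition of firefly luciferase enzyme (10 nM final, 50 mM Tris Acetate) assessed by luminescence within 5 minutes. Percent activity scaled between DMSO and PTC124 positive control, with concentration-effect curves classified by fit quality and response.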

[11] = target: Cytochrome P450 1A2 (Homo sapiens) (UniProt P05177); experiment: p450-cyp1a2 (AID 410; calls by dose curve; also: potency is read from the fitted curve at half-maximal effect;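 as to activity change, negative = inhibition: -100% = full effect of reference inhibitor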)
Cytochrome P450 1A2 (Homo sapiens), sequence (P05177 whole entry, looked up): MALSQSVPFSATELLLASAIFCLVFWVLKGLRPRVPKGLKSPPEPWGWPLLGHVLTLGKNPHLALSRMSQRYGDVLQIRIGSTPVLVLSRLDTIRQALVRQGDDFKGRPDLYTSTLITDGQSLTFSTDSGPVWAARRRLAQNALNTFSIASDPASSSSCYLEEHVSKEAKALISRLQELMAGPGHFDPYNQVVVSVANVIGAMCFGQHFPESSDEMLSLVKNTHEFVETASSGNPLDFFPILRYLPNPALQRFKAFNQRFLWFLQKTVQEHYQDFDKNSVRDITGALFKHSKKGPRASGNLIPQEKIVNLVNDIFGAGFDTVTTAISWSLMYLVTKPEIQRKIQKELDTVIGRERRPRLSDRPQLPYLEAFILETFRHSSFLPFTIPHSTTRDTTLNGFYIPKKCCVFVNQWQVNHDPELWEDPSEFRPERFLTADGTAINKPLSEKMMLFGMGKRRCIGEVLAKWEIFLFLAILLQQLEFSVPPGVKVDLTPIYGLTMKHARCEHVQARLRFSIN
Procedure, shortened: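 Luminescent readout of luciferin formed from Luciferin-ME by human CYP1A2; data normalized against complete inhibition by 57 uM furafylline. Enzyme 20nM, substrate 100uM at Km, 100mM KPO4 buffer, 60 min reaction at room temperature.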

[12] = qHTS profiling for inhibitors of Plasmodium falciparum proliferation (AID 504749); also: nearly all actives have a fitted effect of over 60% in size; also: potency is read from the fitted curve at half-maximal effect;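 as to activity, negative = inhibition: 0% = DMSO vehicle and full inhibition = artemisinin control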; settings: P. falciparum in erythrocytes, SYBR Green DNA, 72 h
Procedure, shortened: (§1)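 Infected RBCs, 0.3% parasitemia/2.5% Hct final; cpd 72 h, 37 C, 5% CO2; lysis buffer with saponin/triton/SYBR Green I, o/n RT dark; FI 485/535; norm. to artemisinin (0.29 uM) and DMSO.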

C2A = experiment: as above; settings: P. falciparum in erythrocytes, SYBR Green DNA, 72 h; series mostly up to 12.8 µM
Procedure, shortened: as §1

CP238 = experiment: as above; settings: P. falciparum in erythrocytes, SYBR Green DNA, 72 h; series mostly up to 12.8 µM
Procedure, shortened: as §1

CP256 = experiment: as above; settings: P. falciparum in erythrocytes, SYBR Green DNA, 72 h; series mostly up to 12.8 µM
Procedure, shortened: as §1

FAB9 = experiment: as above; settings: P. falciparum in erythrocytes, SYBR Green DNA, 72 h; series mostly up to 12.8 µM
Procedure, shortened: as §1

JCK = experiment: as above; settings: P. falciparum in erythrocytes, SYBR Green DNA, 72 h; series mostly up to 12.8 µM
Procedure, shortened: as §1

PC49 = experiment: as above; settings: P. falciparum in erythrocytes, SYBR Green DNA, 72 h; series mostly up to 12.8 µM
Procedure, shortened: as §1

SC27B = experiment: as above; settings: P. falciparum in erythrocytes, SYBR Green DNA, 72 h; series mostly up to 12.8 µM
Procedure, shortened: as §1

W2 = experiment: as above; settings: P. falciparum in erythrocytes, SYBR Green DNA, 72 h; series mostly up to 12.8 µM
Procedure, shortened: as §1

[13] = measured here: cell count channel max response
[14] = measured here: lipid channel max response
[15] = at 12.8 µM (top of the series), parasite line A
[16] = at 12.8 µM (top of the series), parasite line B
[17] = at 28.7 µM (top of the series), parasite line A
[18] = at 28.7 µM (top of the series), parasite line B

CCCC(=O)Nc1ccc(OC[C@@H](O)CNC(C)C)c(C(C)=O)c1
-0.4%: max response [8, 13]
-3.96%: max response [8, 14]
inactive: outcome [1] | activity change, negative = inhibition [2] -10.7% | outcome [3] | Potency [4] > 20.6 µM | Potency [5] > 20.6 µM | Potency [6] | outcome [7] | activity change, negative = inhibition ([8]; at 25.7 µM (top of the series)) -2.69% | Potency [9] | Potency [10]

CS(=O)(=O)Nc1cccc(-c2nc(Nc3ccc(F)cc3)c3ccccc3n2)c1
-21%: max response [8, 13]
-26.1%: max response [8, 14]
active: Potency [11] 0.794 µM
inactive: outcome [1] | Potency [4] > 46 µM | Potency [5] > 46 µM | Potency [6] | outcome [7] | activity change, negative = inhibition ([8]; at 57.5 µM (top of the series)) 3.03%

CC(C)(C)NC[C@H](O)COc1cccc2c1C[C@@H](O)[C@@H](O)C2
inactive: outcome [1] | activity change, negative = inhibition [2] -3.7% | outcome [3] | Potency [4] > 20.6 µM | Potency [5] > 20.6 µM | outcome [7] | activity change, negative = inhibition ([8]; at 25.7 µM (top of the series)) -2.96% | Potency [9] | Potency [10] | activity, negative = inhibition [12, 15] 4.79% | activity, negative = inhibition [12, 16] 2.07% | Potency (C2A) | Potency (CP238) | Potency (CP256) | Potency (FAB9) | Potency (JCK) | Potency (PC49) | Potency (SC27B) | Potency (W2)
-13.2%: max response [8, 14]
-8.96%: max response [8, 13]

C#C[C@@]1(OC(C)=O)CC[C@@H]2[C@@H]3CCC4=C[C@@H](OC(C)=O)CC[C@H]4[C@H]3CC[C@]21C
inactive: outcome [1] | Potency [11] | outcome [3] | Potency [5] > 20.6 µM | Potency [6] | activity change, negative = inhibition ([8]; at 25.7 µM (top of the series)) -2.38% | Potency [9]
-9.18%: max response [8, 13] | max response [8, 14]

CN(C)CCO[C@@H](c1ccc(Cl)cc1)c1ccccn1
-21.7%: max response [8, 13]
-26%: max response [8, 14]
inactive: outcome [1] | Potency [11] | outcome [3] | Potency [5] > 20.6 µM | Potency [6] | outcome [7] | activity change, negative = inhibition ([8]; at 25.7 µM (top of the series)) -4.98% | Potency [9]

C#C[C@]1(O)CC[C@@H]2[C@H]3CCC4=Cc5oncc5C[C@]4(C)[C@@H]3CC[C@@]21C
inactive: outcome [1] | outcome [3] | Potency [4] > 20.6 µM | Potency [6] | activity change, negative = inhibition ([8]; at 25.7 µM (top of the series)) -2.17% | Potency [9]
-23.2%: max response [8, 13]
active: Potency [11] 10 µM
-23.4%: max response [8, 14]

Cc1ccc2c(c1)c1c3n2CCN[C@H]3CCC1
-6.69%: max response [8, 14]
inactive: outcome [1] | activity change, negative = inhibition [2] -11.2% | outcome [3] | Potency [4] > 20.6 µM and > 46 µM | Potency [5] > 20.6 µM and > 46 µM | outcome [7] | activity change, negative = inhibition ([8]; at 25.7 µM (top of the series)) -2.69% | Potency [9] | Potency [10] | activity, negative = inhibition [12, 17] -1.32% | activity, negative = inhibition [12, 18] 1.18% | Potency (C2A) | Potency (CP238) | Potency (CP256) | Potency (FAB9) | Potency (JCK) | Potency (PC49) | Potency (SC27B)
-5.65%: max response [8, 13]

O=C1O[C@@H]([C@@H](O)CO)[C@@H](O)[C@H]1O
8.38%: max response [8, 13]
7.66%: max response [8, 14]
inactive: outcome [1] | activity change, negative = inhibition [2] -7.5% | outcome [3] | Potency [4] > 20.6 µM | Potency [5] > 20.6 µM | outcome [7] | activity change, negative = inhibition ([8]; at 25.7 µM (top of the series)) -0.208% | Potency [9] | Potency [10] | activity, negative = inhibition [12, 17] -5.65% | activity, negative = inhibition [12, 18] 14.7% | Potency (C2A) | Potency (CP238) | Potency (CP256) | Potency (FAB9) | Potency (JCK) | Potency (PC49) | Potency (SC27B) | Potency (W2)

CN1CCC2(CC1)CCN(C(=O)c1ccncc1)CC2
6.89%: max response [8, 14]
inactive: outcome [1] | Potency [11] | Potency [5] > 46 µM | Potency [6] | outcome [7] | activity change, negative = inhibition ([8]; at 57.5 µM (top of the series)) -3.65%
10.6%: max response [8, 13]

O=C(O)[C@@H](O)[C@@H](O)[C@@H](O[C@H]1O[C@@H](CO)[C@@H](O)[C@@H](O)[C@@H]1O)[C@@H](O)CO
12.1%: max response [8, 13]
inactive: outcome [1] | Potency [11] | outcome [3] | Potency [4] > 20.6 µM | Potency [5] > 20.6 µM | Potency [6] | outcome [7] | activity change, negative = inhibition ([8]; at 25.7 µM (top of the series)) -0.529% | Potency [10]
10.3%: max response [8, 14]

COc1ccc(CNc2ncncc2-c2ccccc2CN(C)C)c(OC)c1
19.6%: max response [8, 14]
inactive: outcome [1] | outcome [3] | Potency [4] > 46 µM | Potency [6] | outcome [7] | activity change, negative = inhibition ([8]; at 57.5 µM (top of the series)) 6.9% | Potency [9]
9.69%: max response [8, 13]
active: Potency [11] 15.8 µM

Cc1ncc([N+](=O)[O-])n1C[C@H](O)CCl
8.08%: max response [8, 13]
6.22%: max response [8, 14]
inactive: outcome [1] | activity change, negative = inhibition [2] -7.59% | outcome [3] | Potency [4] > 20.6 µM | Potency [5] > 20.6 µM | Potency [6] | outcome [7] | activity change, negative = inhibition ([8]; at 25.7 µM (top of the series)) -1.27% | Potency [9] | Potency [10] | activity, negative = inhibition [12, 15] 1% | activity, negative = inhibition [12, 16] 10.5% | Potency (C2A) | Potency (CP238) | Potency (CP256) | Potency (FAB9) | Potency (JCK) | Potency (PC49) | Potency (SC27B) | Potency (W2)

CO[C@H]1[C@H](O[C@H]2O[C@@H](C)[C@@H](O[C@@H]3C[C@](C)(O)[C@H](O)[C@H](C)O3)[C@@H](N(C)C)[C@@H]2O)[C@@H](CC=O)C[C@@H](C)[C@@H](O[C@H]2CC[C@H](N(C)C)[C@H](C)O2)/C=C\C=C/C[C@@H](C)OC(=O)C[C@H]1O
-16.8%: max response [8, 14]
-9.34%: max response [8, 13]
inactive: outcome [1] | activity change, negative = inhibition [2] 7.86% | outcome [3] | Potency [4] > 20.6 µM | Potency [5] > 20.6 µM | Potency [6] | outcome [7] | activity change, negative = inhibition ([8]; at 25.7 µM (top of the series)) -1.68% | Potency [9] | Potency [10] | activity, negative = inhibition [12, 15] -18% | Potency (C2A) | Potency (CP238) | Potency (FAB9) | Potency (JCK) | Potency (PC49) | Potency (SC27B)
active: Potency (W2) 3.22 µM
